The values below come from PubChem BioAssay.

Where “and” joins values, the source holds several entries; their conditions need not be identical. Identical values can stand only once. Calls of active or inactive are those of the source.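 Rule for the calls: active = compounds killing one labelled cell type while sparing the other, by normalised counts and ratio limits, not self-fluorescent; inactive = the rest.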

This assay can be described thus: differential killing of epithelial or mesenchymal cells, primary screen, imaging, PC-3E GFP, TEM4-18 mCherry, co-culture (AID 1345086).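 For all read-outs here: cells exposed to compound for 72 h before imaging.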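 For red/green cell ratio (normalised): normalised mesenchymal count divided by normalised epithelial count so high means epithelial killing.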 As to conditions: imaging cell counts, at 1 µM; for red/green cell ratio (normalised): actives lie on both sides, counts scaled to control wells, 1 = unselective.
Where [1] appears, read: measured here: epithelial PC-3E GFP cell survival.
[2] abbreviates: measured here: mesenchymal TEM4-18 mCherry cell survival.

Regarding `COc1cc(O)c(C(C)=O)c(O)c1`, the red/green cell ratio (normalised) was 0.99 (inactive). Also, the normalised cell number under setting [1] was 0.97. Besides, the normalised cell number under setting [2] worked out at 0.97.
Turning to `CC(=C\C(=O)O)/C=C(\C)C[C@H](C)CCCC[C@H]1OC(=O)[C@@H]1CO`, the red/green cell ratio (normalised) was 1 (inactive). The normalised cell number under setting [1] was determined as 0.95. The normalised cell number under setting [2] amounted to 0.95.
Take `CC(=O)OCC1O[C@H](Sc2ccc(C)cc2)[C@@H]2[C@@H](OC(=O)N2C(=O)OCc2ccccc2)C1OC(C)=O` (some centres undefined): the red/green cell ratio (normalised) is 0.78 (inactive). The same molecule had a normalised cell number under setting [1] of 1.24. This molecule also yielded a normalised cell number under setting [2] of 0.96.
Taken in the same sequence, the figures for `O=c1c(O)cc([C@H]2Oc3cc(O)cc(O)c3C[C@H]2O)cc2c([C@H]3Oc4cc(O)cc(O)c4C[C@@H]3O)cc(O)c(O)c12` were 0.92 (inactive), 1.03 and 0.95.
Taken in the same sequence, the figures for `CC(C)=CCC[C@H](C)[C@H]1CC[C@]2(C)C[C@@H]3C(C)=CC(=O)[C@@H]3/C(C=O)=C\C[C@@H]12` were 0.9 (inactive), 1.16 and 1.04.
Taken in the same sequence, the figures for `O=C(O)CCc1ccccc1O` were 0.97 (inactive), 1.1 and 1.07.
As for `CC(C)(O)[C@@H]1CC[C@](C)([C@H]2[C@@H](O)C[C@@]3(C)C4C[C@H](O[C@@H]5O[C@H](CO)[C@@H](O)[C@H](O)[C@H]5O)C5C(C)(C)[C@@H](O[C@@H]6OC[C@@H](O)[C@H](O)[C@H]6O)CC[C@@]56C[C@@]46CC[C@]23C)O1` (some centres undefined), the red/green cell ratio (normalised) is 0.94 (inactive). Besides, the normalised cell number under setting [1] was 0.98. In addition, the normalised cell number under setting [2] came to 0.92.
The corresponding values for `COc1cc(OC)c2c(=O)c(OC)c(-c3ccccc3)oc2c1` are 0.85 (inactive), 1.32 and 1.13.
As for `CC(=O)OCC(=O)[C@H]1CCC2C3CC=C4C[C@@H](O)CC[C@]4(C)C3CC[C@@]21C` (some centres undefined), the red/green cell ratio (normalised) was 0.94 (inactive). Further, under setting [1], the normalised cell number worked out at 0.99. Under setting [2], this molecule gave a normalised cell number of 0.93.
For the molecule `C[C@H](CCC(=O)NCC(=O)O)[C@H]1CCC2C3C(C[C@H](O)[C@@]21C)[C@@]1(C)CC[C@@H](O)CC1C[C@H]3O` (some centres undefined), the red/green cell ratio (normalised) is 1.13 (inactive). Further, under setting [1], the normalised cell number is 0.89. Under setting [2], this molecule showed a normalised cell number of 1.01.
In the case of `OCC1O[C@H](O[C@H]2OC(CO)[C@@H](O)[C@@H](O)C2O)C(O)[C@H](O)[C@@H]1O` (some centres undefined), the red/green cell ratio (normalised) was 1.12 (inactive). The normalised cell number under setting [1] was found to be 1.01. In addition, under setting [2], the normalised cell number came to 1.13.
For `Cc1ccc(S[C@H]2OC(COCc3ccccc3)C(OC(=O)CCC(=O)O)[C@@H]3OC(=O)N[C@H]23)cc1` (some centres undefined), the red/green cell ratio (normalised) is 0.99 (inactive). The normalised cell number under setting [1] is 1.11. The molecule further displayed a normalised cell number under setting [2] of 1.1.
For the molecule `O=C(O)CCCCCCCC(O)C(O)CCCCCCO` (centres undefined), the red/green cell ratio (normalised) was 1.02 (inactive). Also, the normalised cell number under setting [1] stood at 1.11. Also, the normalised cell number under setting [2] came out at 1.13.
Take `COC(=O)c1cn(C2CC2)c2c(OC)c(F)c(F)cc2c1=O`: the red/green cell ratio (normalised) was 0.9 (inactive). Besides, the normalised cell number under setting [1] came out at 1.11. The molecule also gave a normalised cell number under setting [2] of 1.
For `CC[C@H](C)/C=C/C1=CC2=C(Cl)C(=O)[C@@]3(C)OC(=O)C(C(=O)[C@@H](C)[C@@H](C)O)=C3C2=CO1`, the red/green cell ratio (normalised) was 0.99 (inactive). The normalised cell number under setting [1] came out at 0.92. The molecule also showed a normalised cell number under setting [2] of 0.91.
For `COc1c(F)c(F)cc(C(N)=O)c1F`, the red/green cell ratio (normalised) is 1.04 (inactive). The same molecule registered a normalised cell number under setting [1] of 0.96. Also, the normalised cell number under setting [2] came to 0.99.
Taken in the same sequence, the figures for `COC(=O)CC1C(C)(C)C(OC(C)=O)[C@@H]2[C@@H](OC(C)=O)[C@]34O[C@@]2(O)C1(C)C3CC[C@]1(C)C4=CC(=O)O[C@H]1c1ccoc1` (some centres undefined) were 1.07 (inactive), 0.89 and 0.95.
The corresponding values for `CC1COc2c(N)c(F)cc3c(=O)c(C(=O)O)cn1c23` (centres undefined) are 0.95 (inactive), 1.07 and 1.01.
As for `CC1CCC2(OC1)OC1CC3C4CCC5C[C@@H](O)CCC5(C)C4=CCC3(C)C1[C@@H]2C` (some centres undefined), the red/green cell ratio (normalised) was 0.87 (inactive). The same molecule came in with a normalised cell number under setting [1] of 1.08. Under setting [2], this molecule had a normalised cell number of 0.94.
For `CCN1CC(CCN2CCOCC2)C(C(c2ccccc2)c2ccccc2)C1=O` (centres undefined), the red/green cell ratio (normalised) was 0.72 (inactive). The molecule also yielded a normalised cell number under setting [1] of 1.12. The molecule also returned a normalised cell number under setting [2] of 0.81.
Taken in the same sequence, the figures for `CC1CC(=O)c2c(cc3c(-c4c(O)cc(O)c5c(O)c6c(cc45)OC(C)CC6=O)c(O)cc(O)c3c2O)O1` (centres undefined) were 0.92 (inactive), 1.06 and 0.98.
With `C=C1[C@@H](C)C2[C@H](Cc3c[nH]c4ccccc34)NC(=O)[C@]23C(=O)/C=C/C(=O)[C@H](O)/C(C)=C/[C@@H](C)C/C=C/[C@H]3[C@@H]1O` (some centres undefined), the red/green cell ratio (normalised) was 0.87 (inactive). The normalised cell number under setting [1] was 1.25. Under setting [2], this molecule had a normalised cell number of 1.09.
For the molecule `CC(C)CCCC(C)C1CCC2C3CC[C@H]4C[C@@H](O)CC[C@]4(C)C3CC[C@]12C` (some centres undefined), the red/green cell ratio (normalised) is 1.05 (inactive). This molecule returned a normalised cell number under setting [1] of 1.04. This molecule displayed a normalised cell number under setting [2] of 1.1.
As for `COC(=O)C[C@H]1C(C)(C)C(=O)[C@@H]2CC3C4=CC(=O)O[C@@H](c5ccoc5)[C@]4(C)CCC3C1(C)C2=O` (some centres undefined), the red/green cell ratio (normalised) is 1.11 (inactive). Under setting [1], this molecule yielded a normalised cell number of 0.84. Under setting [2], the normalised cell number was found to be 0.94.
Taken in the same sequence, the figures for `Cc1c(F)c(F)cc(C(=O)NC(=O)NC2CC2)c1F` were 1 (inactive), 1.02 and 1.02.
Regarding `COc1c(F)c(F)cc(C(=O)O)c1F`, the red/green cell ratio (normalised) was 1.1 (inactive) and 1.01 (inactive). For the same molecule, the normalised cell number under setting [1] is 0.89 and 0.98. Under setting [2], the normalised cell number was 0.98 and 0.99.
As for `COC(=O)C1O[C@H](Sc2ccccc2)[C@@H](OC(=O)c2ccccc2)[C@@H](OC(=O)c2ccccc2)C1O` (some centres undefined), the red/green cell ratio (normalised) was 0.96 (inactive). Under setting [1], this molecule had a normalised cell number of 1.05. The molecule also displayed a normalised cell number under setting [2] of 1.
Taken in the same sequence, the figures for `C[C@@H]1CCC2[C@](C)(CO)[C@@H](O)CC[C@]2(C)[C@@]12CC[C@@](CO)(CCO)O2` (some centres undefined) were 0.93 (inactive), 1.01 and 0.94.
